The panel holds about 83,000 compounds, 20% with a hit somewhere; the sample as a whole holds those more often.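 Single-concentration screen, 48 h exposure, 96-well plates. Endpoint: percent growth. Below 10 = active.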 A number with no mark means an inactive call. The source made the active and inactive calls.
How the values were obtained:
Assay in all cases: NCI-60 one-dose screen, 48 h (100 = growth as untreated, 0 = no growth, -100 = all killed)
Conditions in all cases: 10 µM unless noted
NCI-H23 lung = test system: NCI-H23 lung
NCI-H226 lung = test system: NCI-H226 lung
NCI-H322M lung = test system: NCI-H322M lung
HOP-62 NSCLC = test system: HOP-62 NSCLC
NCI-H460 lung = test system: NCI-H460 lung
HOP-92 NSCLC = test system: HOP-92 NSCLC
NCI-H522 lung = test system: NCI-H522 lung
A549/ATCC NSCLC = test system: A549/ATCC NSCLC
786-0 renal = test system: 786-0 renal
COLO 205 colon = test system: COLO 205 colon
DU-145 prostate = test system: DU-145 prostate
K-562 leukemia = test system: K-562 leukemia
MALME-3M melanoma = test system: MALME-3M melanoma
MDA-MB-231 breast = test system: MDA-MB-231 breast
RXF 393 renal = test system: RXF 393 renal
SF-268 CNS = test system: SF-268 CNS
SF-295 CNS = test system: SF-295 CNS
SF-539 CNS = test system: SF-539 CNS
UACC-257 melanoma = test system: UACC-257 melanoma
M14 melanoma = test system: M14 melanoma

SMILES: Oc1ccc(C(c2ccc(O)cc2)C(Cl)(Cl)Cl)cc1
- growth (NCI-H23 lung): 99.8%
- growth (NCI-H226 lung): 104%
- growth (NCI-H322M lung): 98.2%
- growth (HOP-62 NSCLC): 107%
- growth (NCI-H460 lung): 98.2%
- growth (HOP-92 NSCLC): 56.1%
- growth (NCI-H522 lung): 83.2%
- growth (A549/ATCC NSCLC): 89.2%
- growth (786-0 renal): 102%
- growth (COLO 205 colon): 104%
- growth (DU-145 prostate): 109%
- growth (K-562 leukemia): 79.7%
- growth (MALME-3M melanoma): 134%
- growth (MDA-MB-231 breast): 98.2%
- growth (RXF 393 renal): 101%
- growth (SF-268 CNS): 96.9%
- growth (SF-295 CNS): 96.1%
- growth (SF-539 CNS): 99.9%
- growth (UACC-257 melanoma): 119%
- growth (M14 melanoma): 105%

SMILES: CCCCN1C(=O)c2cccc3c(-c4ccc5c(c4)ncn5C4CCCCC4)ccc(c23)C1=O
- growth (NCI-H23 lung): 96%
- growth (NCI-H226 lung): 101%
- growth (NCI-H322M lung): 101%
- growth (HOP-62 NSCLC): 85.2%
- growth (NCI-H460 lung): 110%
- growth (HOP-92 NSCLC): 94.6%
- growth (NCI-H522 lung): 69.6%
- growth (A549/ATCC NSCLC): 90.8%
- growth (786-0 renal): 106%
- growth (COLO 205 colon): 94%
- growth (DU-145 prostate): 101%
- growth (K-562 leukemia): 86%
- growth (MALME-3M melanoma): 95.4%
- growth (MDA-MB-231 breast): 108%
- growth (RXF 393 renal): 118%
- growth (SF-268 CNS): 106%
- growth (SF-295 CNS): 96.7%
- growth (SF-539 CNS): 101%
- growth (UACC-257 melanoma): 103%
- growth (M14 melanoma): 92.1%

SMILES: Cn1ncc(Cl)c1-c1cc(C(=O)N[C@H](CN)Cc2cccc(F)c2)sc1Cl
- growth (NCI-H23 lung): 33.4%
- growth (NCI-H226 lung): 34.5%
- growth (NCI-H322M lung): 28.6%
- growth (HOP-62 NSCLC): 25.4%
- growth (NCI-H460 lung): 8.53% (active)
- growth (HOP-92 NSCLC): -27.5% (active)
- growth (NCI-H522 lung): 6.11% (active)
- growth (A549/ATCC NSCLC): 18.4%
- growth (786-0 renal): -14.3% (active)
- growth (COLO 205 colon): -73.9% (active)
- growth (DU-145 prostate): 44.4%
- growth (K-562 leukemia): -21.1% (active)
- growth (MALME-3M melanoma): -73.8% (active)
- growth (MDA-MB-231 breast): -9.49% (active)
- growth (RXF 393 renal): -36.5% (active)
- growth (SF-268 CNS): 27%
- growth (SF-295 CNS): -12.5% (active)
- growth (SF-539 CNS): -31.5% (active)
- growth (UACC-257 melanoma): -87.7% (active)
- growth (M14 melanoma): -54.8% (active)

SMILES: CS(=O)(=O)N1CCc2c(-c3cnc(N)nc3)nc(N3CCOCC3)nc21
- growth (NCI-H23 lung): 22.9%
- growth (NCI-H226 lung): 5.8% (active)
- growth (NCI-H322M lung): -12.9% (active)
- growth (HOP-62 NSCLC): 4.78% (active)
- growth (NCI-H460 lung): 10%
- growth (HOP-92 NSCLC): -22.5% (active)
- growth (NCI-H522 lung): 10.5%
- growth (A549/ATCC NSCLC): -0.665% (active)
- growth (786-0 renal): -13.7% (active)
- growth (COLO 205 colon): -6.6% (active)
- growth (DU-145 prostate): 13.5%
- growth (K-562 leukemia): 22.3%
- growth (MALME-3M melanoma): -17.6% (active)
- growth (MDA-MB-231 breast): 30.4%
- growth (RXF 393 renal): -36.2% (active)
- growth (SF-268 CNS): 14.7%
- growth (SF-295 CNS): -34.7% (active)
- growth (SF-539 CNS): -45.1% (active)
- growth (UACC-257 melanoma): -18% (active)
- growth (M14 melanoma): 10.4%

SMILES: C=CC(=O)N1CCC(Oc2cc3c(Nc4ccc(Cl)c(Cl)c4F)ncnc3cc2OC)CC1
- growth (NCI-H23 lung): 23.2%
- growth (NCI-H226 lung): 34.9%
- growth (NCI-H322M lung): 12.2%
- growth (HOP-62 NSCLC): 18.4%
- growth (NCI-H460 lung): 39.3%
- growth (HOP-92 NSCLC): -29.7% (active)
- growth (NCI-H522 lung): -49.3% (active)
- growth (A549/ATCC NSCLC): 15.7%
- growth (786-0 renal): 23.2%
- growth (COLO 205 colon): 15%
- growth (DU-145 prostate): 24.2%
- growth (K-562 leukemia): 12.6%
- growth (MALME-3M melanoma): 60.9%
- growth (MDA-MB-231 breast): 17.3%
- growth (RXF 393 renal): -46.6% (active)
- growth (SF-268 CNS): 8.38% (active)
- growth (SF-295 CNS): 15.9%
- growth (SF-539 CNS): -8.55% (active)
- growth (UACC-257 melanoma): 24.4%
- growth (M14 melanoma): 28.8%

SMILES: Cc1ccc(C(=O)Nc2ccc(CN3CCN(C)CC3)c(C(F)(F)F)c2)cc1C#Cc1cnc2cccnn12
- growth (NCI-H23 lung): -84.8% (active)
- growth (NCI-H226 lung): -96.8% (active)
- growth (NCI-H322M lung): -98.8% (active)
- growth (HOP-62 NSCLC): -93.6% (active)
- growth (NCI-H460 lung): -83.3% (active)
- growth (HOP-92 NSCLC): -74.1% (active)
- growth (NCI-H522 lung): -86.6% (active)
- growth (A549/ATCC NSCLC): -95.1% (active)
- growth (786-0 renal): -91% (active)
- growth (COLO 205 colon): -88.2% (active)
- growth (DU-145 prostate): -99.7% (active)
- growth (K-562 leukemia): -64.9% (active)
- growth (MALME-3M melanoma): -85.5% (active)
- growth (MDA-MB-231 breast): -85% (active)
- growth (RXF 393 renal): -95.1% (active)
- growth (SF-268 CNS): -96.4% (active)
- growth (SF-295 CNS): -95.7% (active)
- growth (SF-539 CNS): -97.2% (active)
- growth (UACC-257 melanoma): -88.3% (active)
- growth (M14 melanoma): -88.8% (active)

SMILES: O=C(Cn1ccc2ccccc21)Nc1ccc(-c2nc3ccccc3s2)cc1
- growth (NCI-H23 lung): 94%
- growth (NCI-H226 lung): 102%
- growth (NCI-H322M lung): 98.8%
- growth (HOP-62 NSCLC): 103%
- growth (NCI-H460 lung): 105%
- growth (HOP-92 NSCLC): 105%
- growth (NCI-H522 lung): 102%
- growth (A549/ATCC NSCLC): 98.3%
- growth (786-0 renal): 103%
- growth (COLO 205 colon): 101%
- growth (DU-145 prostate): 101%
- growth (K-562 leukemia): 103%
- growth (MALME-3M melanoma): 108%
- growth (MDA-MB-231 breast): 108%
- growth (RXF 393 renal): 113%
- growth (SF-268 CNS): 96.6%
- growth (SF-295 CNS): 103%
- growth (SF-539 CNS): 102%
- growth (UACC-257 melanoma): 100%
- growth (M14 melanoma): 108%

Source: PubChem BioAssay (NCI)
